According to PubChem BioAssay AID720541 (National Center for Advancing Translational Sciences (NCATS), 2013):
The whole screen tested about 1,300 compounds, of which about 420 (32%) were called active. Inconclusive results (about 32%) are left out. The list shows a part of the results. Values without a mark were called inactive. Calls follow the shape of the dose curve; as a rule, active = well fitted inhibition curve with a large enough effect; inconclusive = small, poorly fitted or top-dose-only effect; inactive = no such curve, though single readings can be large or run the other way.

Molecular target: C-terminal-binding protein 1 (Homo sapiens) (UniProt Q13363)
Experiment: qHTS for Inhibitors of the Phosphatase Activity of Eya2: Carboxyl-terminal binding protein (CtBP) Counterscreen for Cherry-picked Compounds; also: nearly all actives have a fitted effect of over 65% in size
Settings: purified protein-protein binding, AlphaScreen, 3 h; series mostly up to 46.1 µM; activity change, negative = inhibition: at the top concentration
Description: The Eya protein family is an essential co-activator of the Six1 transcription factor. Six1 is a developmental gene that is abnormally re-expressed in a large percentage of breast cancers. This over-expression plays a causal role in the initiation and metastatic development of breast cancers. The Eya family of protein is also found to contain a unique HAD phosphatase domain with protein tyrosine phosphatase activity which can potentially play a role in Six1-mediated breast tumorigenesis. Recently, Eya2 is found to dephosphorylate the histone variant H2AX and direct cells towards DNA repair instead of apoptosis in the event of DNA damage.
A 1536 well format, fluorescence based qHTS assay was developed and used to target the phosphatase activity of Eya2 (AID 488837). In addition, a CtBP counterscreen was developed using the AlphaScreen technology to evaluate compound selectivity to target […]. The data herein reports the activity of the cherry-picked compounds against the CtBP AlphaScreen. Compounds that are active or have > 100 fold selectivity vs. the Eya2 activity were excluded for further characterization. Inactivity is the desired outcome for the CtBP counterscreen.
NIH Chemical Genomics Center [NCGC]
NIH Molecular Libraries Probe Centers Network [MLPCN]
Assay Submitter (PI): Rui Zhao, University of Colorado Denver
Four microliters of reagent (25 nM GST-E1A, 25 nM CtBP-6x HIS) was dispensed in a 1536 well Greiner plates. Twenty-three nanoliter of test compounds (final concentration of 2.5 nM - 46 uM) and positive control E1A peptide inhibitor (final concentration of 0.14 nM - 4.6 uM) were added to the plates using the Kalypsys pintool equipped with a 1536 pin head. The plates was then incubated at room temperature for 2 hours followed by addition of 1 uL Alpha bead donor / acceptor mix (20 ug/mL final concentration). The assay plates were incubated for additional 1 hour at room temperature and protected from light. The AlphaScreen signal was obtained using the PerkinElmer EnVision plate reader using the 680 nm excitation and 520 - 620 nm emission filters. The data was normalized to the E1A peptide inhibitor for maximum inhibition and DMSO treated wells as negative control.
% is scaled to controls: 0 for no effect and ±100 for the full control effect; potency is read from the fitted curve at half-maximal effect.

SMILES	activity change, negative = inhibition	Potency
O=C(NC1CCCCC1)N1CCN(C2CCCCC2)CC1	9.26%	–
CN1C(=O)NC(c2ccccc2)(C(F)(F)F)S/C1=C(/C#N)c1nnc(N2CCOCC2)n1-c1ccccc1 (stereo not drawn)	-19%	–
CCc1ccc(-c2csc(NC(=O)C3CC(=O)N(c4ccc5c(c4)OCCO5)C3)n2)cc1 (stereo not drawn)	-6.9%	–
COc1ccc(CC(CC(=O)O)C(=O)Nc2ccc(Cl)c(Cl)c2)cc1 (stereo not drawn)	47.3%	–
O=C(O)CCc1c2ccc(=O)c(O)c-2oc2c(O)c(O)ccc12	–	16.9 µM (active)
O=C(O)c1ccccc1NC(c1ccccc1)c1ccc2cccnc2c1O (stereo not drawn)	–	1.9 µM (active)
Cc1ccc(NC(=O)CSc2cccc3cccnc23)c(C)c1	–	9.53 µM (active)
CCN(Cc1cccc(S(=O)(=O)O)c1)c1ccc(C(=C2C=CC(=[N+](CC)Cc3cccc(S(=O)(=O)O)c3)C=C2)c2ccc(O)cc2S(=O)(=O)O)cc1	–	12 µM (active)
Cc1cccc(NC(=S)N(CCN2CCOCC2)Cc2cc3cc4c(cc3[nH]c2=O)OCCO4)c1	10.2%	–
O=C(Nc1nc(-c2ccccn2)cs1)c1cccc(S(=O)(=O)N2CCOCC2)c1	–	1.69 µM (active)
CN(C)c1ccc(/C=C2\C(Cl)=Cc3ccccc32)cc1	–	6.75 µM (active)
CCCC(=O)NC(=S)Nc1sc2c(c1C(N)=O)CCC2	34.4%	–
O=C(CC(=O)c1c(F)cccc1Cl)c1ccccc1O	-17.1%	–
O=C(Nc1nc2ccc(F)cc2s1)C1=NN(c2ccccc2)C(=O)CC1	-3.84%	–
COc1cc(C2C(C#N)=C(N)Oc3n[nH]c(C)c32)ccc1OC(=O)c1ccccc1 (stereo not drawn)	–	8.49 µM (active)
C/C=C/c1ccc(OCCSc2nc(C)cc(=O)[nH]2)c(OC)c1	–	10.7 µM (active)
OC(c1ccc(Cl)cc1)c1nccc2ccccc12 (stereo not drawn)	9.19%	–
CCCC(=O)Nc1ccc(NC(=S)NC(=O)c2cccs2)cc1	-0.882%	–
CC12CC3(C)CC(C)(C1)CC(C(=O)NC(=S)N1CCOCC1)(C2)C3	-7.12%	–
O=S(=O)(O)c1ccc2c(N=Nc3ccc(S(=O)(=O)O)c4ccccc34)c(O)c(S(=O)(=O)O)cc2c1	–	9.53 µM (active)
COc1cc(OC)c(NC(=O)CN(C)S(=O)(=O)c2ccc(-c3ccc(=O)[nH]n3)s2)cc1Cl	–	6.01 µM (active)
O=C1/C(=C\c2cccc([N+](=O)[O-])c2O)SC(=S)N1Cc1ccccc1	–	8.49 µM (active)
COc1ccc(C(=O)Nc2nc(-c3ccccn3)cs2)cc1S(=O)(=O)N1CCOCC1	–	1.51 µM (active)
Cn1nc([N+](=O)[O-])nc1Sc1cccc2cccnc12	–	2.69 µM (active)

SMILES	activity change, negative = inhibition	Potency
CCSc1nnc(-c2ccc(S(=O)(=O)N3CCOCC3)cc2)n1C	12%	–
CC(C)[C@H](NC(=O)c1ccccc1)C(=O)NC1CCCCCCC1	12.3%	–
O=C1c2ccccc2C(=O)c2c(Nc3ccc(CCO)cc3)ccc(O)c21	–	6.01 µM (active)
S=c1[nH]nc(-c2ccccn2)n1/N=C/c1ccc(Br)s1	–	12 µM (active)
CN1C=C/C(=C\c2cc[n+](C)c3ccccc23)c2ccccc21	–	15.1 µM (active)
COc1cc(OC)c(OC)cc1/C=C1\CC(C)C/C(=C\c2cc(OC)c(OC)cc2OC)C1=O (stereo not drawn)	-29.9%	–
Cc1cc(C)n2nc(SCCOc3ccccc3F)nc2n1	–	12 µM (active)
CCOc1ccc2[nH]c3nc(SCC(=O)NC4CCCC4)nnc3c2c1	23.6%	–
CC(=O)Nc1ccc(S(=O)(=O)O)c2cc(S(=O)(=O)O)c(N=Nc3ccc(N=Nc4ccc(S(=O)(=O)O)cc4)c4ccc(S(=O)(=O)O)cc34)c(O)c12	–	1.69 µM (active)
O=C(O)c1ccc2c(c1)C(=O)N(c1cccc(-c3nc4ccccc4s3)c1)C2=O	-6.77%	–
COc1ccc(C2NC(C(=O)O)Cc3c2[nH]c2ccccc32)cc1CN1CCN(c2ccc(F)cc2)CC1 (stereo not drawn)	-57.3%	–
CN(C1=C(N2CCCCC2)C(=O)c2ccccc2C1=O)c1ccccc1	–	1.9 µM (active)
Cc1cnc(C(=O)Nc2ccccc2-c2ccc(C)o2)cn1	-9.79%	–
CCOC(=O)C1CCCN(C2=C(NS(=O)(=O)c3ccc(Br)cc3)C(=O)c3ccccc3C2=O)C1 (stereo not drawn)	–	12 µM (active)
O=C1C=C(Nc2ccccc2)C(=O)c2ccccc21	–	4.26 µM (active)
O=C(Oc1ccc(C(=S)N2CCOCC2)cc1)c1ccc(F)cc1	2.2%	–
COc1cc(NC(=O)c2cccs2)c(OC)cc1NC(=O)Nc1ccc(F)cc1	-7.75%	–
CCC(C)c1ccc2oc(-c3ccc(NC(=O)c4ncn[nH]4)cc3)nc2c1 (stereo not drawn)	–	13.5 µM (active)
O=C(Nc1ncc(Cc2ccccc2Cl)s1)c1ccc(-c2cccc([N+](=O)[O-])c2)o1	-12.9%	–
Cc1ccc(Nc2nnc(SCC(=O)c3c(N)n(C4CC4)c(=O)[nH]c3=O)s2)cc1C	-9.32%	–
Nc1n[nH]c2cc(=O)n(-c3ccc(Cl)cc3)nc12	-21.1%	–
COC(=O)c1c(C)[nH]c(C(=O)C(C)OC(=O)C2CC(=O)N(c3ccc(C)cc3)C2)c1C (stereo not drawn)	-17.4%	–
CN(C)C(CNC(=O)c1ccc2c(c1)S(=O)(=O)c1ccccc1C2=O)c1ccco1 (stereo not drawn)	-25.3%	–
COc1ccc(C(=O)/C=C/Nc2ccc(S(=O)(=O)Nc3nc(C)cc(C)n3)cc2)cc1OC	–	12 µM (active)
